# From PubChem BioAssay (Tox21)
# Unmarked numbers belong to inactive results. Results filed as inconclusive are left out. A call without a number means that no potency is given here. The source made the active and inactive calls. Unless noted, calls come from the whole dose curve.
# What was measured:
# [1] = Nuclear factor erythroid 2-related factor 2/antioxidant responsive element (Nrf2/ARE) small molecule agonists: qHTS cell viability counter screen in human keratinocytes (AID 1919968; active = well fitted curve in the direction sought with a large enough effect in the repeat runs; an effect the other way counts as inactive or inconclusive; note: nearly all actives have a fitted effect of over 55% in size; note: potency is the fitted concentration of half-maximal effect)
# Procedure, shortened: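 Stably transfected HaCaT (KeratinoSens), 1,500/well. Test agents in DMSO were applied for 23 h, 37 C/5% CO2. CellTiter-Fluor was incubated 1 h before the fluorescence read.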
# [2] = Nuclear factor erythroid 2-related factor 2/antioxidant responsive element (Nrf2/ARE) small molecule agonists: luciferase reporter gene qHTS assay in human keratinocytes (AID 1919969); note: nearly all actives have a fitted effect of over 35% in size; note: potency is the fitted concentration of half-maximal effect
# [3] = molecular target: Gonadotropin-releasing hormone receptor (Homo sapiens) (UniProt P30968); test: Human gonadotropin-releasing hormone receptor (GnRHR) small molecule agonists, calcium flux assay in GnRHR-HEK293 cells (AID 1920063); note: nearly all actives have a fitted effect of over 35% in size; note: potency is the fitted concentration of half-maximal effect
# Procedure, shortened: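 Stable human GnRHR HEK293 line. 18 h plating, then calcium dye for 1 h at 37 C. Agonist-mode compound addition from DMSO stocks; fluorescence monitored 3 min.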
# [4] = molecular target: KiSS-1 receptor (Homo sapiens) (UniProt Q969F8); test: Human kisspeptin (KISS1R) small molecule agonists, calcium flux assay in KISS1R-HEK293 cells (AID 1920064; active = well fitted curve in the direction sought with a large enough effect in the repeat runs; an effect the other way counts as inactive or inconclusive)
# Procedure, shortened: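 After overnight (18 h) culture at 37 C/5% CO2, human KISS1R-HEK293 cells received calcium dye for 1 h, then test compound; emission at 540 nm (excitation 480 nm) was tracked for 3 min.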
# [5] = G protein-coupled receptor (GPCR) small molecule agonists, calcium flux assay: HEK293 wild type cell line counter screen (AID 1920065)
# Procedure, shortened: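 Following 18 h incubation at 37 C/5% CO2, plates got calcium dye for 1 h; compounds, ATP or DMSO were then pinned in and fluorescence followed kinetically (480/540 nm).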
# [6] = p53 small molecule agonists, cell-based qHTS assay with human liver microsomes: qHTS cell viability counter screen (AID 1963579); note: nearly all actives have a fitted effect of over 45% in size; note: potency is the fitted concentration of half-maximal effect
# Procedure, shortened: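 p53RE-bla cells, 4,000/well, dosed 5 hours after plating, with human liver microsomes (0.5 mg/mL final) plus NADPH (0.5 mg/mL final), 16 hours at 37 C. Viability read as CellTiter-Glo luminescence after 30 min at room temperature.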
# [7] = p53 small molecule agonists, cell-based qHTS assay: qHTS cell viability counter screen (AID 1963581); note: nearly all actives have a fitted effect of over 45% in size; note: potency is the fitted concentration of half-maximal effect
# Procedure, shortened: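 qHTS counter screen: 16 h compound exposure at 37 C of p53RE-bla HCT-116 cells (4,000 per well, seeded 5 h prior), cell viability by ATP luminescence.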
# [8] = molecular target: 5-hydroxytryptamine receptor 2A (Homo sapiens) (UniProt P28223); test: 5-hydroxytryptamine receptor 2A (HTR2A) small molecule agonists, cell-based qHTS assay (AID 1963587); note: nearly all actives have a fitted effect of over 30% in size; note: potency is the fitted concentration of half-maximal effect
# Procedure, shortened: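 CHO cells stably expressing human HTR2A, plated 18 h, loaded with calcium dye 1 h at 37 C. Agonist mode: compounds added and intracellular calcium fluorescence recorded kinetically for 2 min at 1 sec intervals.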
# [9] = molecular target: Muscarinic acetylcholine receptor M1 (Homo sapiens) (UniProt P11229); test: Cholinergic receptor muscarinic 1 (CHRM1) small molecule antagonists, cell-based qHTS assay (AID 1963588); note: nearly all actives have a fitted effect of over 40% in size; note: potency is the fitted concentration of half-maximal effect
# Procedure, shortened: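 Compounds were tested at 15 concentrations in three independent runs. Dye-loaded CHRM1-CHO cells were exposed 5 min at room temperature before stimulation by acetylcholine added at 50nM. Intracellular calcium was read kinetically on FDSS for 3 min.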
# [10] = molecular target: Beta-2 adrenergic receptor (Homo sapiens) (UniProt P07550); test: Adrenergic beta2 receptor (ADRB2) small molecule antagonists, cell-based qHTS assay (AID 1963592); note: series mostly up to about 92 µM; nearly all actives have a fitted effect of over 50% in size
# Procedure, shortened: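 Assay format: CHO-ADRB2 cells, 18-20hr seeding at 37C/5% CO2, then compound plus 1nM isoproterenol agonist mix for 0.5hr RT. Homogeneous time-resolved fluorescence cAMP detection after 1hr, expressed as 665/615 nm ratio.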
# [11] = molecular target: Beta-2 adrenergic receptor (Homo sapiens) (UniProt P07550); test: Adrenergic beta2 receptor (ADRB2) small molecule agonists, cell-based qHTS assay (AID 1963593);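 note: CHO cells stably overexpressing human ADRB2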
# Procedure, shortened: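 CHO cells stably over-expressing ADRB2 were plated overnight at 37C, then dosed with compounds plus a stimulation mix containing 100uM IBMX and 25uM Ro-20-1724 for 0.5hr at room temperature. cAMP was measured by HTRF competition, 1hr.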
# [12] = molecular target: D(2) dopamine receptor (Homo sapiens) (UniProt P14416); test: Dopamine D2 receptor (DRD2) small molecule agonists, cell-based qHTS assay (AID 1963594); note: nearly all actives have a fitted effect of over 35% in size
# Procedure, shortened: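 HEK293 cells stably expressing human DRD2, pre-treated with PDE inhibitor Ro20-1724 (0.1 mM final) and compound 10 min at room temperature, then stimulated with NKH477 (200nM […]) for 30 min. cAMP read by HTRF (665/620 nm).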
# [13] = molecular target: D(2) dopamine receptor (Homo sapiens) (UniProt P14416); test: Dopamine D2 receptor (DRD2) small molecule antagonists, cell-based qHTS assay (AID 1963595; active = well fitted inhibition curve with a large enough effect in the signal ratio in the repeat runs, with a control signal flat; the % refers to the signal ratio; note: potency is the fitted concentration of half-maximal effect)
# Procedure, shortened: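 In this cell-based antagonist screen, compounds act for 10 min at room temperature before a 30 min challenge with 12 nM quinpirole and 200 nM NKH477. cAMP is quantified by HTRF competition in DRD2-HEK293 cells containing 0.1 mM Ro20-1724.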
# [14] = p53 small molecule agonists, cell-based qHTS assay with rat liver microsomes: qHTS cell viability counter screen (AID 1963580); note: nearly all actives have a fitted effect of over 45% in size; note: potency is the fitted concentration of half-maximal effect
# Procedure, shortened: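 Cytotoxicity counter screen: intracellular ATP measured by CellTiter-Glo luminescence in the same wells as the beta-lactamase reporter read, on HCT-116 p53RE-bla cells exposed 16 h at 37 C to compounds with rat liver microsomes and NADPH, each 0.5 mg/mL final.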
# [15] = molecular target: 5-hydroxytryptamine receptor 2A (Homo sapiens) (UniProt P28223); test: 5-hydroxytryptamine receptor 2A (HTR2A) small molecule antagonists, cell-based qHTS assay (AID 1963586); note: nearly all actives have a fitted effect of over 45% in size
# Procedure, shortened: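 CHO cells stably expressing human HTR2A were plated for 18 h at 37 C, then loaded with calcium dye for 1 h. Compounds were preincubated 5 min at room temperature before DOI (4 nM solution) was added. Kinetic fluorescence was read for 3 min.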
# [16] = molecular target: Muscarinic acetylcholine receptor M1 (Homo sapiens) (UniProt P11229); test: Cholinergic receptor muscarinic 1 (CHRM1) small molecule agonists, cell-based qHTS assay (AID 1963589); note: nearly all actives have a fitted effect of over 35% in size
# Procedure, shortened: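 Kinetic fluorescence (1 s intervals) of calcium-sensitive dye in human M1 CHO cells after compound addition; cells pre-incubated 18 h at 37 C/5% CO2 and dye-loaded 1 h.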
# [17] = cAMP Responsive Elements (CRE) small molecule agonists, cell-based qHTS assay (AID 1963590)
# Procedure, shortened: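 Test agents in DMSO were incubated 3 h at 37 C/5% CO2 with CRE-bla HEK 293T cells seeded 18 h earlier; LiveBLAzer B/G FRET substrate was added and read after 2 h at room temperature.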
# [18] = p53 small molecule agonists, cell-based qHTS assay with human liver microsomes (AID 1963577)
# Procedure, shortened: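 p53RE-bla cells, 4,000/well, compound added after 5 h, with human liver microsomes 0.5 mg/mL and NADPH 0.5 mg/mL final; 16 h at 37 C, then LiveBLAzer 2 h RT, fluorescence.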
# [19] = p53 small molecule agonists, cell-based qHTS assay with rat liver microsomes (AID 1963578)
# Procedure, shortened: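 p53RE-bla cells, 4,000/well, pre-incubated 5 h, then given compounds plus rat liver microsomes (0.5 mg/mL final) and NADPH (0.5 mg/mL final). Incubation 16 h at 37 C; beta-lactamase reporter read by LiveBLAzer fluorescence after 2 h at room temperature.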
# [20] = cAMP Responsive Elements (CRE) small molecule antagonists, cell-based qHTS assay (AID 1963591; active = well fitted inhibition curve with a large enough effect in the signal ratio in the repeat runs, not every such curve was filed as active; the % refers to the signal ratio; note: potency is the fitted concentration of half-maximal effect)
# Procedure, shortened: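 Reporter line CRE-bla HEK 293T in dialyzed-FBS DMEM; cells preincubated 18 h, treated 3 h with compound plus NKH477 (0.25 uM final); LiveBLAzer FRET, 2 h RT.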
# Sequence of 5-hydroxytryptamine receptor 2A (Homo sapiens) (P28223 whole entry, looked up): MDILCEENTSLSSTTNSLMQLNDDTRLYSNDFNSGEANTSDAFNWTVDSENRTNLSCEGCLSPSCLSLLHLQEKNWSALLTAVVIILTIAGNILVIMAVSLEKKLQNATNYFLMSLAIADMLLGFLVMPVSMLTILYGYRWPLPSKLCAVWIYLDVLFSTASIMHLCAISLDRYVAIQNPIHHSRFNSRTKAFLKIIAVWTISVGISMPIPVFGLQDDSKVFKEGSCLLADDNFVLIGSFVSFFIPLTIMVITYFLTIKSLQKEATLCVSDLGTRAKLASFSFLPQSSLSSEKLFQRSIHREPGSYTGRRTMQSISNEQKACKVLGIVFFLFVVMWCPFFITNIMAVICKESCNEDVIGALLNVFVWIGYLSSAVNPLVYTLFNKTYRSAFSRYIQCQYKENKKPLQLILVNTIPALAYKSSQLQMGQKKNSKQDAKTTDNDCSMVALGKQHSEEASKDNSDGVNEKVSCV
# Sequence of D(2) dopamine receptor (Homo sapiens) (P14416 whole entry, looked up): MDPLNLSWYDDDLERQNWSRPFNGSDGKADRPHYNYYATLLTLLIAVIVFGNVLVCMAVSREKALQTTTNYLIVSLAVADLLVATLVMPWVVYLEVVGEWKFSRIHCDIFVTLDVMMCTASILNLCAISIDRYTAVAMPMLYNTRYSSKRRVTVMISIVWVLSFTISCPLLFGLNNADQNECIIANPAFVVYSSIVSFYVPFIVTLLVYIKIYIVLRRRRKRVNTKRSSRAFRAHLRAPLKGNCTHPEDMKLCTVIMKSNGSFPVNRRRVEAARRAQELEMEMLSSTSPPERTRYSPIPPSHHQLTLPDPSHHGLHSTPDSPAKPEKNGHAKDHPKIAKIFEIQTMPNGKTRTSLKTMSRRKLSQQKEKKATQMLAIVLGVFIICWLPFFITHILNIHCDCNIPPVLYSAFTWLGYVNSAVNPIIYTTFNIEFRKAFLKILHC
# Sequence of Muscarinic acetylcholine receptor M1 (Homo sapiens) (P11229 whole entry, looked up): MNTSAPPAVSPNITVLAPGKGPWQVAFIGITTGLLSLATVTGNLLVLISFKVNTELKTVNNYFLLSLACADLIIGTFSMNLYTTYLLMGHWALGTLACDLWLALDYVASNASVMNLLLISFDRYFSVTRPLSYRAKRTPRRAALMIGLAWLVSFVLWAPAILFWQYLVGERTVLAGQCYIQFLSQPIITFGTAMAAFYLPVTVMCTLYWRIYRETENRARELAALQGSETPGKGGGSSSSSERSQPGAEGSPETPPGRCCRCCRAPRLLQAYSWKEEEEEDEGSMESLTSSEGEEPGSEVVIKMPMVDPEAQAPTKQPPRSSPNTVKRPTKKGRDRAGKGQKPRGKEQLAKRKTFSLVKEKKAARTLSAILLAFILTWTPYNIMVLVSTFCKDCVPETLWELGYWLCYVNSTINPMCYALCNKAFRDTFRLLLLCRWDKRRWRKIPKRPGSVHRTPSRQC
# Sequence of KiSS-1 receptor (Homo sapiens) (Q969F8 whole entry, looked up): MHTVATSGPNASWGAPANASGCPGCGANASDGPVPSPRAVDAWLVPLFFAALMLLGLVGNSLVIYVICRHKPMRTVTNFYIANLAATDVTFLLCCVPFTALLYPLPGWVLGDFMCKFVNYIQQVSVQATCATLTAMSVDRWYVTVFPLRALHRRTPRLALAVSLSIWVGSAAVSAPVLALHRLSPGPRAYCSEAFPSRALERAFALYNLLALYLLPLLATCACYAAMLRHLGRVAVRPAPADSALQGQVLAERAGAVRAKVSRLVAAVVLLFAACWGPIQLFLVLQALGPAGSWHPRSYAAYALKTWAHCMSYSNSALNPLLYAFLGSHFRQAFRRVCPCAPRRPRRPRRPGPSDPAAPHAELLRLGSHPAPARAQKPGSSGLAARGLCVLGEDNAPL
# Sequence of Beta-2 adrenergic receptor (Homo sapiens) (P07550 whole entry, looked up): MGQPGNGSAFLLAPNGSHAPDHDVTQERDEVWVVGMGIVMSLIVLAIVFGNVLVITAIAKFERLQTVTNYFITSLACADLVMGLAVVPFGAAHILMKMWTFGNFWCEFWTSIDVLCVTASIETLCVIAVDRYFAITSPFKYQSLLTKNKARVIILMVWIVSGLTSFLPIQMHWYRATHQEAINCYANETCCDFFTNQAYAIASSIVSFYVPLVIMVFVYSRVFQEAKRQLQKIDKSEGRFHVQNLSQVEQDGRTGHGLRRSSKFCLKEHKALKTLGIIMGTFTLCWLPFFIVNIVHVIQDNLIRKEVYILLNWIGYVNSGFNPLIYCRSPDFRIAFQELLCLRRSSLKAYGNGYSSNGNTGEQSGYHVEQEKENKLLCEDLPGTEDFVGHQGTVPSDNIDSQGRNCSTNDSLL
# Sequence of Gonadotropin-releasing hormone receptor (Homo sapiens) (P30968 whole entry, looked up): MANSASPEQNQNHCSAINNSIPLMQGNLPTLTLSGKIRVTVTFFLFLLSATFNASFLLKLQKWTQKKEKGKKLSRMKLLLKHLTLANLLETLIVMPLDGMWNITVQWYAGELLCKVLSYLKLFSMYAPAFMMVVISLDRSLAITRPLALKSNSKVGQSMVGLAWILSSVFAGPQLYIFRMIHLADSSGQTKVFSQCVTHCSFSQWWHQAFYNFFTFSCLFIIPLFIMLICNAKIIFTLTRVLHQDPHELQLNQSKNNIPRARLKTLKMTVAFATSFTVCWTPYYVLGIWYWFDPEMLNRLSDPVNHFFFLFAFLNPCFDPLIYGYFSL
SMILES,Potency [1],Potency [2],Potency [3],Potency [4],Potency [5],Potency [6],Potency [7],Potency [8],Potency [9],Potency [10],Potency [11],Potency [12],Potency [13],Potency [14],Potency [15],Potency [16],Potency [17],Potency [18],Potency [19],Potency [20]
CCCCC(CC)COP(=O)(Oc1ccccc1)Oc1ccccc1 (configuration not stated),inactive,30.6 µM (active),inactive,inactive,inactive,inactive,inactive,inactive,inactive,inactive,inactive,inactive,inactive,–,–,–,–,–,–,–
Nc1cc2c3c(c1)C(c1ccccc1)=N[C@@H](NC(=O)c1cccnc1)C(=O)N3CC2,inactive,inactive,inactive,inactive,inactive,–,inactive,inactive,inactive,inactive,inactive,inactive,inactive,inactive,inactive,inactive,inactive,–,–,–
CO/C=C(/C(=O)OC)c1ccccc1COc1cccc(C(F)(F)F)n1,inactive,inactive,inactive,inactive,–,inactive,inactive,inactive,inactive,inactive,inactive,–,inactive,inactive,inactive,inactive,–,inactive,inactive,–
NC1=NC(=O)C(c2ccccc2)O1 (configuration not stated),inactive,inactive,inactive,inactive,–,–,inactive,–,–,inactive,–,inactive,inactive,inactive,–,–,–,inactive,inactive,inactive
CCOP(=O)(OCC)O/C(=C/Cl)c1ccc(Cl)cc1Cl,inactive,inactive,inactive,inactive,–,inactive,inactive,inactive,–,inactive,inactive,inactive,inactive,inactive,–,inactive,–,–,–,–
CC(CC(C#N)(c1ccccc1)c1ccccc1)N(C)C (configuration not stated),inactive,inactive,inactive,inactive,–,inactive,inactive,inactive,0.0105 µM (active),inactive,–,inactive,inactive,inactive,–,inactive,inactive,inactive,inactive,inactive
CCOC(=O)c1ncn2c1CN(C)C(=O)c1c(I)cccc1-2,inactive,inactive,inactive,inactive,–,inactive,inactive,inactive,inactive,inactive,inactive,inactive,–,inactive,inactive,inactive,inactive,inactive,inactive,–
S=C=Nc1cccc2ccccc12,27 µM (active),15.2 µM (active),inactive,inactive,–,inactive,inactive,–,–,inactive,inactive,inactive,inactive,inactive,–,–,inactive,inactive,inactive,–
Cc1ccccc1CO[C@@H]1C[C@@]2(C(C)C)CC[C@]1(C)O2,inactive,inactive,inactive,inactive,–,inactive,–,inactive,–,inactive,inactive,inactive,inactive,inactive,inactive,inactive,–,–,–,–
COC(=O)N(OC)c1ccccc1COc1ccn(-c2ccc(Cl)cc2)n1,inactive,inactive,inactive,inactive,–,inactive,inactive,inactive,–,inactive,inactive,inactive,inactive,inactive,inactive,inactive,inactive,–,inactive,61.1 µM (active)
CCOC(=O)C(Cl)C(C)=O (configuration not stated),inactive,inactive,inactive,inactive,–,inactive,inactive,–,4.26 µM (active),inactive,–,inactive,inactive,inactive,inactive,inactive,inactive,inactive,inactive,inactive
CCO/N=C(\CC)C1=C(O)CC(c2c(C)cc(C)cc2C)CC1=O (configuration not stated),inactive,inactive,inactive,inactive,–,–,–,inactive,–,inactive,–,–,–,inactive,inactive,inactive,–,inactive,inactive,–
C[N+](C)(C)CCCl,inactive,inactive,inactive,inactive,–,inactive,–,inactive,inactive,inactive,–,inactive,inactive,inactive,–,–,inactive,inactive,inactive,–
CCOCn1c(-c2ccc(Cl)cc2)c(C#N)c(Br)c1C(F)(F)F,34.4 µM (active),24.3 µM (active),inactive,inactive,–,22.9 µM (active),10.2 µM (active),inactive,inactive,–,–,inactive,–,22.9 µM (active),inactive,inactive,–,–,–,–
CC(=O)[O][Pb]([c]1ccccc1)([c]1ccccc1)[c]1ccccc1,3.86 µM (active),0.864 µM (active),30.9 µM (active),inactive,–,4.08 µM (active),16.2 µM (active),49 µM (active),–,–,–,–,4.33 µM (active),8.14 µM (active),inactive,–,–,inactive,inactive,–
CC(C)(C)c1cc([N+](=O)[O-])cc([N+](=O)[O-])c1O,13.6 µM (active),30.5 µM (active),38.8 µM (active),inactive,–,inactive,–,inactive,–,inactive,–,inactive,inactive,inactive,inactive,inactive,–,–,–,–
CNC(=O)Oc1ccccc1C(C)C,inactive,inactive,inactive,inactive,–,inactive,inactive,inactive,inactive,inactive,inactive,inactive,inactive,inactive,–,inactive,inactive,–,–,inactive
